Source: PubChem BioAssay
Many of the other results were omitted from the sample, so hits are more common in it than they were.
VACV E9 pol inh = blocks vaccinia virus processive DNA synthesis; actives 0.94% (n = 46,000); AID 493162; normalized absorbance, % (concentration not given with the values); in vitro processive DNA synthesis, absorbance read-out; stronger effect = lower value; in the data active means normalized absorbance mostly below about 85%, no sharp cut-off; inactive means mostly above about 86%
Numbers without * were called inactive.

SMILES	VACV E9 pol inh
Oc1ccc(Br)cc1C=NCc1ccccc1	98
Cc1c(C)n(CCN(C)C)c2ccc(C(=O)OCCN(C)C)cc12	62*
CC1NC(=O)C(C#N)=C(SCc2ccccc2)S1 (stereo not drawn)	63*
O=C(O)C1C2CC=CC2c2cc(Cl)cc3c2N1CC1CC=CC31 (stereo not drawn)	100
c1c2c(cc3sc(N4CCOCC4)nc13)OCCO2	98
N#CC1=C(N=Cc2cc(Cl)cc(Cl)c2O)CCC1	83*
NNc1nc2cc3c(cc2s1)OCCO3	52*
O=C1/C(=C/C=C/c2ccccc2)SC(=S)N1c1cccc(F)c1	100
CCc1ccc(C2CC(=O)NC(SCC(=O)Nc3ccccc3)=C2C#N)cc1 (stereo not drawn)	98
CCOC(=O)[C@@H]1Nc2ccc(C(=O)O)cc2[C@@H]2C=CC[C@H]12	56*
Cc1ccc(C)n1C(CC(=O)O)c1ccc(C#N)cc1 (stereo not drawn)	106
CCOc1ccc(CCNS(=O)(=O)c2ccc3c(c2)CCN3C(=O)C2CC2)cc1OCC	104
COc1ccc(S(=O)(=O)N2CCC(C)CC2)cc1C(=O)O	99
Cc1cc(C)c(C(=O)Cn2c(=S)[nH]c3ccccc32)c(C)c1	100
CN(C)c1cccc(C(=O)OCC(=O)NCc2ccccc2)c1	103
O=CNC(C(=O)Nc1cccc(Cl)c1)c1ccccc1Cl (stereo not drawn)	97
COc1cc(OC)cc(C(=O)Nc2ccccn2)c1	98
COc1cccc(N(Cc2ccc(C)cc2)C2=NC3CS(=O)(=O)CC3S2)c1 (stereo not drawn)	68*
O=C(COC(=O)c1sc2ccccc2c1Cl)Nc1ccccc1	96
NC(=S)c1[nH]nc2c1[nH]c1ccccc12	98
CCOC(=O)CC1C(=O)C=Nc2ccccc21 (stereo not drawn)	106
CCOc1cc(/C=C2\SC(=S)N(c3ccccc3)C2=O)ccc1O	89
COc1ccc(CCNC(=O)c2ccc(Cl)cc2NC(=O)C2=C(C)OCCS2)cc1OC	99
C=CCNC(=O)C1C(=O)NC2(C)CC1c1ccccc1O2 (stereo not drawn)	102
S=c1[nH]c(=S)c2cnc(N3CCc4ccccc43)nc2[nH]1	98
SMILES	VACV E9 pol inh
CCc1ccc(C(N)CC(=O)O)cc1 (stereo not drawn)	111
N#C/C(=C(/O)c1cc[n+](Cc2ccccc2)cc1)c1nc2ccccc2[nH]1	99
Cc1oc(C(=O)O)cc1COc1ccc2c(C)c(Cc3ccccc3)c(=O)oc2c1C	94
NC1=Cc2ccccc2CN1c1ccccc1Cl	100
CCN(Cc1cccc(Cl)c1)C(=O)c1cnc(OC)cc1C(F)(F)F	92
N#CC1=C(SCC(=O)Nc2ccc(Br)cc2)NC(=O)CC1c1ccccc1 (stereo not drawn)	91
Nc1c(C(=O)Nc2ccc(Cl)cc2)oc2ccccc12	100
CC1=C/C(=C/c2ccco2)C(=O)O1	100
O=C(SC1=NCCc2ccccc21)c1ccccc1	97
C=CCc1c(C)nc(C)nc1NCCO	95
Cc1ccc(Cn2c(=O)n(Cc3ccccc3)c(=O)c3ccccc32)cc1	106
CC1=C(C(=O)O)N2C(=O)[C@@H](NC(=O)[C@H](N)c3ccc(O)cc3)[C@H]2SC1	100
COc1ccc(-c2cc(=Nc3ccc(OC)c(OC)c3)c3ccccc3o2)cc1	94
Cc1ccc(/C=C2/SC(=O)NC2=S)o1	75*
COc1ccc(C(=O)Oc2csc(=S)n2C(=O)c2ccc(OC)cc2)cc1	98
CCN(CC)Cc1cc(C(C)(C)C)oc1C(=O)O	97
COc1ccc2c(=O)c(-c3ccc4c(c3)OCCO4)coc2c1	94
Cc1cccc(N(Cc2cc(=O)n3ccccc3n2)C2=NC3CS(=O)(=O)CC3S2)c1 (stereo not drawn)	101
O=C(O)c1c(-c2ccccc2)oc2ccc(OCc3ccc(Cl)cc3)cc12	89
O=C(/C=C/c1ccc(Br)o1)Nc1ccc(F)cc1F	98
COc1ccc(-c2cc(=Nc3ccc(O)cc3)c3cc(C)ccc3o2)cc1	54*
CCN1/C(=c2/sc3nc4ccccc4n3c2=O)Sc2ccc(OC)cc21	99
COc1ccc(-c2coc3cc4oc(=O)c(CC(=O)O)c(C)c4cc23)cc1	86
O=C(O)CC(c1ccsc1)n1cccc1 (stereo not drawn)	102
O=C(c1cnoc1)c1cc(Cl)cc(Cl)c1O	94
SMILES	VACV E9 pol inh
O=C1c2cccc3cccc(c23)C(=O)N1c1ccc(O)cc1	96
CN(C)c1ccc(C(=NO)c2ccc(N(C)C)cc2)cc1	100
N#Cc1ccccc1N=Cc1cccc(O)c1O	86*
Cc1ccc(/C(O)=C/c2nc3ccccc3[nH]c2=O)cc1C	100
Cc1ccc(N=Cc2ccc(Br)s2)c(C)c1	100
CC1Cc2ccccc2N1C(=O)c1ccc(S(=O)(=O)N2CCCCC2)cc1 (stereo not drawn)	112
COC(=O)c1ccc(Nc2cc(C)nc3ccccc23)cc1	99
CCOc1ccc2nc(NC(=O)C(CC)CC)sc2c1	98
O=c1[nH]c2ccccc2nc1/C=C(\O)c1ccco1	86
CCOC(=O)[C@H]1NC(=O)C[C@H]1c1ccccc1	96
CCOC(=O)c1c(C)n(Cc2ccccc2)c2ccc(O)cc12	102
Nc1ncnc2c1ncn2C1OC(CO)[C@H](O)C1O (stereo partly drawn)	100
COc1ccc(-c2cc(C(F)(F)F)n3ncc(C(=O)Nc4cccc(O)c4)c3n2)cc1	92
NC(CC(=O)O)C1CCCCC1 (stereo not drawn)	102
COC(=O)c1noc(C)c1C(=O)/C=C/N(C)C	40*
COCc1cc(C)nc2sc3c(=O)n(-c4ccccc4)nnc3c12	100
NNc1nc2cc3c(cc2s1)OCO3	50*
Cc1ccc(NC(=O)C2CC(=O)N(C(C)C)C2)cc1 (stereo not drawn)	96
O=C(Nc1cccnc1Sc1ccc(Cl)cc1)c1ccc(C(F)(F)F)cc1	113
CCN1/C(=C/c2ccc3cc(C)ccc3[n+]2C)Sc2cc(OC)ccc21	24*
COc1ccc(C(C)(C)C)cc1NC(=O)COC(=O)CC1CCCC1	98
CCC(=O)O[C@H]1[C@H](O[C@@H]2[C@@H](C)[C@H](O[C@H]3C[C@@](C)(OC)[C@@H](O)[C@H](C)O3)[C@@H](C)C(=O)O[C@H](CC)[C@@](C)(O)[C@H](O)[C@@H](C)C(=O)[C@H](C)C[C@@]2(C)O)O[C@H](C)C[C@@H]1N(C)C	95
COc1ccc(C(=O)OC(C)CN(C)C)cc1 (stereo not drawn)	100
O=C(C1c2ccccc2Oc2ccccc21)N1CCC(c2ccccc2)C1 (stereo not drawn)	100
CC1CCCCN1CCCNC(=O)c1cc2c(s1)-c1ccc(Cl)cc1SC2 (stereo not drawn)	69*
SMILES	VACV E9 pol inh
O=C(CCCC(=O)Oc1ccccc1F)Nc1cccc2ccccc12	101
COc1ccc(Nc2cc(C(=O)N3CCc4ccccc4C3)c3ccccc3n2)c(OC)c1	101
COc1ccc(C(=O)Cc2ccccc2)cc1	93
O=S1(=O)CCN(C2CCN(Cc3ccccc3)CC2)CC1	104
Cc1nc(NCc2ccccn2)c2ccccc2n1	51*
COc1ccc(S(=O)(=O)n2ccc(C3CC3)n2)cc1	108
O=C1NC(=O)/C(=C\c2ccccc2)S1	74*
O=C1/C(=C/c2ccco2)CC/C1=C\c1ccco1	24*
